# Source: PubChem BioAssay
# Activity calls are given as the source filed them.
# What was measured:
# [1] = small molecules captured by biotinylated probe aFSTL3 – biochemical, small-molecule microarray, fluorescence 635/667, stem cell growth factor project, primary screen (AID 1064); conditions: higher = more signal;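 note: measures binding of the biotinylated anti-FSTL3 antibody to printed compounds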
# [2] = binders from COS7 lysate, DM2A8 probe, primary screen, torsin A project, cell lysate, small-molecule microarray, fluorescence 635/667 (AID 1065); conditions: higher = more signal, COS7 lysate expressing mutant human TOR1A
# [3] = small molecules captured by biotinylated probe aFGF2 – biochemical, small-molecule microarray, fluorescence 635/667, stem cell growth factor project, primary screen (AID 1067); conditions: higher = more signal;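 note: measures binding of biotinylated aFGF2 protein to printed compounds on slides; z-score merges feature fluorescence and signal-to-noise across triplicate slides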
# [4] = small molecules captured by biotinylated probe aFGF10 – biochemical, small-molecule microarray, fluorescence 635/667, stem cell growth factor project, primary screen (AID 1071); conditions: higher = more signal;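 note: score merges 667 nm spot intensity and signal to noise from triplicate slides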
# [5] = biological target: Neurogenic locus notch homolog protein 2 (Homo sapiens) (UniProt Q04721); experiment: small molecules binding Notch2 protein – biochemical, small-molecule microarray, 635 nm fluorescence, stem cell growth factors, primary screen (AID 1073); conditions: higher = more signal
# [6] = biological target: Pro-neuregulin-1, membrane-bound isoform (Homo sapiens) (UniProt Q02297); experiment: small molecules binding neuregulin-1 protein – biochemical, small-molecule microarray, fluorescence 635/667, psychiatric disease protein project, primary screen (AID 1075); conditions: NRG1 binding, 635 nm fluorescence, higher = more signal;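 note: score combines 667 nm spot fluorescence with signal to noise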
# [7] = tested on: Neuregulin-1 EGF-like domain; experiment: small molecules binding NRG1 EGF domain – biochemical, small-molecule microarray, 635 nm fluorescence, primary screen (AID 1081); conditions: higher = more signal;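 note: binding of the protein to compounds printed on small-molecule microarray slides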
# [8] = FRG1 expression reporter modulators in myotubes – cell-based, C2C12 myotubes, firefly/Renilla luciferase, luminescence, FRG1 inhibition for FSHD, primary screen (AID 1084); conditions: FRG1 promoter luciferase, higher = more signal, called active from +8 up or from −8 down
# [9] = small molecules captured by biotinylated probe aFST – biochemical, small-molecule microarray, fluorescence 635/667, stem cell growth factor project, primary screen (AID 1086); conditions: higher = more signal;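 note: score merges 667 nm fluorescence with signal-to-noise of each printed compound spot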
# [10] = binders of probe aHhip on microarray, primary screen, stem cell growth factor project, biochemical, small-molecule microarray, fluorescence 635/667 (AID 1087); conditions: higher = more signal;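 note: score merges spot fluorescence at 667nm with spot signal to noise ratio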
# [11] = tested on: PRMT1 (protein arginine N-methyltransferase 1); experiment: small molecules binding arginine methyltransferase PRMT1 – biochemical, small-molecule microarray, 635 nm fluorescence, primary screen (AID 1088); conditions: higher = more signal;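 note: binding of Prmt1 protein to compounds spotted on small-molecule microarray slides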
# [12] = growth effects on S. cerevisiae YJM789 – YJM789 clinical isolate, OD600, 24 h, basal, primary screen (AID 1089); conditions: higher = more signal, called active from +8 up or from −8 down;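 note: growth of clinical yeast isolate S. cerevisiae YJM 789 seeded 1000 cells per well; test concentration not given here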
# [13] = S. pombe growth modifiers, basal conditions – strain 972, OD600, 24 h, no modulator, primary screen (AID 1090);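 note: basal condition with compound alone and no growth modifier present; test concentration not given here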; conditions: S. pombe 972 growth, higher = more signal, called active from +8 up or from −8 down
# [14] = budding yeast growth modifiers under rapamycin – strain BY4716, OD600, 96 h, primary screen (AID 1091); note: test concentration not given here; conditions: S. cerevisiae BY4716 + rapamycin, higher = more signal, called active from +8 up or from −8 down
# [15] = biological target: Torsin-1A-interacting protein 2 (Homo sapiens) (UniProt Q8NFQ8); experiment: small molecules binding lysate-expressed LULL1 – cell lysate, human LULL1 lysate, 635/667 nm fluorescence, primary screen (AID 1092); conditions: small-molecule microarray, hLULL1 lysate binding, 635 nm fluorescence; higher = more signal;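 note: probe is lysate of COS7 cells overexpressing human LULL1; score merges per-feature 667 nm fluorescence with signal-to-noise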
# [16] = optical density change of DRC41 E. coli – strain DRC41, OD650, 24 h, E. coli filamentation project, primary screen (AID 1093);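 note: MC1000 strain lacking acrAB efflux and sulA so SOS filamentation is blocked; test concentration not given here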; conditions: E. coli DRC41 growth, higher = more signal, called active from +8 up or from −8 down
# [17] = probe aLefty2 binding to arrayed compounds – biochemical, biotinylated probe, 635/667 nm fluorescence, primary screen (AID 1094); conditions: small-molecule microarray, higher = more signal;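 note: score merges spot fluorescence near 667 nm with spot signal-to-noise ratio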
# [18] = tested on: Noggin (protein binding on small-molecule microarray); experiment: small molecules binding Noggin protein – biochemical, 635/667 nm fluorescence, primary screen (AID 1095); conditions: 635 nm fluorescence, higher = more signal;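 note: score merges 667 nm feature fluorescence with signal to noise over triplicate slides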
# [19] = biological target: Neurogenic locus notch homolog protein 3 (Homo sapiens) (UniProt Q9UM47); experiment: small molecules binding NOTCH3 protein – biochemical, 635/667 nm fluorescence, primary screen (AID 1096); conditions: small-molecule microarray, 635 nm fluorescence, higher = more signal
# [20] = probe aEGFR binding to arrayed compounds – biochemical, biotinylated probe, 635/667 nm fluorescence, primary screen (AID 1097); conditions: small-molecule microarray, higher = more signal;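 note: probe is a biotinylated anti-EGFR antibody binding compounds printed on slides; score combines fluorescence near 667 nm and signal to noise of each spot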
# Pro-neuregulin-1, membrane-bound isoform (Homo sapiens), sequence (Q02297 whole entry, looked up, the tested form may be a part, canonical isoform): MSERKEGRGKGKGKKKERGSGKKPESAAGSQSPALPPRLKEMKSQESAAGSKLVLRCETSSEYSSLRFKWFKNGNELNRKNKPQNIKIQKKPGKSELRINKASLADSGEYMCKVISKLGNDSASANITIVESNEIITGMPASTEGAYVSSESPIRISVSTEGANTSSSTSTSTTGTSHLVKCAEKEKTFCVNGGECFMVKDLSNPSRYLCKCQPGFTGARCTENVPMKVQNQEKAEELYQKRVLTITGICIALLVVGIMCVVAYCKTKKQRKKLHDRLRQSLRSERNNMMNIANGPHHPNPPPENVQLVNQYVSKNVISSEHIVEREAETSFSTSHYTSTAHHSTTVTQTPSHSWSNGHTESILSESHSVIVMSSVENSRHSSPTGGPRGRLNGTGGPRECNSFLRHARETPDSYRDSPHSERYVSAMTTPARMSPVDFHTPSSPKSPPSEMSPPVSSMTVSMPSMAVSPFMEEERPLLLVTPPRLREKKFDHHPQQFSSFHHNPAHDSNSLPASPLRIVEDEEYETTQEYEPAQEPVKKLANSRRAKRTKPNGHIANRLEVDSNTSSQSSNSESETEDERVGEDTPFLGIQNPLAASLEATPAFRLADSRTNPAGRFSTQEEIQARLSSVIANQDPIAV
# Neurogenic locus notch homolog protein 3 (Homo sapiens), sequence (Q9UM47 whole entry, looked up): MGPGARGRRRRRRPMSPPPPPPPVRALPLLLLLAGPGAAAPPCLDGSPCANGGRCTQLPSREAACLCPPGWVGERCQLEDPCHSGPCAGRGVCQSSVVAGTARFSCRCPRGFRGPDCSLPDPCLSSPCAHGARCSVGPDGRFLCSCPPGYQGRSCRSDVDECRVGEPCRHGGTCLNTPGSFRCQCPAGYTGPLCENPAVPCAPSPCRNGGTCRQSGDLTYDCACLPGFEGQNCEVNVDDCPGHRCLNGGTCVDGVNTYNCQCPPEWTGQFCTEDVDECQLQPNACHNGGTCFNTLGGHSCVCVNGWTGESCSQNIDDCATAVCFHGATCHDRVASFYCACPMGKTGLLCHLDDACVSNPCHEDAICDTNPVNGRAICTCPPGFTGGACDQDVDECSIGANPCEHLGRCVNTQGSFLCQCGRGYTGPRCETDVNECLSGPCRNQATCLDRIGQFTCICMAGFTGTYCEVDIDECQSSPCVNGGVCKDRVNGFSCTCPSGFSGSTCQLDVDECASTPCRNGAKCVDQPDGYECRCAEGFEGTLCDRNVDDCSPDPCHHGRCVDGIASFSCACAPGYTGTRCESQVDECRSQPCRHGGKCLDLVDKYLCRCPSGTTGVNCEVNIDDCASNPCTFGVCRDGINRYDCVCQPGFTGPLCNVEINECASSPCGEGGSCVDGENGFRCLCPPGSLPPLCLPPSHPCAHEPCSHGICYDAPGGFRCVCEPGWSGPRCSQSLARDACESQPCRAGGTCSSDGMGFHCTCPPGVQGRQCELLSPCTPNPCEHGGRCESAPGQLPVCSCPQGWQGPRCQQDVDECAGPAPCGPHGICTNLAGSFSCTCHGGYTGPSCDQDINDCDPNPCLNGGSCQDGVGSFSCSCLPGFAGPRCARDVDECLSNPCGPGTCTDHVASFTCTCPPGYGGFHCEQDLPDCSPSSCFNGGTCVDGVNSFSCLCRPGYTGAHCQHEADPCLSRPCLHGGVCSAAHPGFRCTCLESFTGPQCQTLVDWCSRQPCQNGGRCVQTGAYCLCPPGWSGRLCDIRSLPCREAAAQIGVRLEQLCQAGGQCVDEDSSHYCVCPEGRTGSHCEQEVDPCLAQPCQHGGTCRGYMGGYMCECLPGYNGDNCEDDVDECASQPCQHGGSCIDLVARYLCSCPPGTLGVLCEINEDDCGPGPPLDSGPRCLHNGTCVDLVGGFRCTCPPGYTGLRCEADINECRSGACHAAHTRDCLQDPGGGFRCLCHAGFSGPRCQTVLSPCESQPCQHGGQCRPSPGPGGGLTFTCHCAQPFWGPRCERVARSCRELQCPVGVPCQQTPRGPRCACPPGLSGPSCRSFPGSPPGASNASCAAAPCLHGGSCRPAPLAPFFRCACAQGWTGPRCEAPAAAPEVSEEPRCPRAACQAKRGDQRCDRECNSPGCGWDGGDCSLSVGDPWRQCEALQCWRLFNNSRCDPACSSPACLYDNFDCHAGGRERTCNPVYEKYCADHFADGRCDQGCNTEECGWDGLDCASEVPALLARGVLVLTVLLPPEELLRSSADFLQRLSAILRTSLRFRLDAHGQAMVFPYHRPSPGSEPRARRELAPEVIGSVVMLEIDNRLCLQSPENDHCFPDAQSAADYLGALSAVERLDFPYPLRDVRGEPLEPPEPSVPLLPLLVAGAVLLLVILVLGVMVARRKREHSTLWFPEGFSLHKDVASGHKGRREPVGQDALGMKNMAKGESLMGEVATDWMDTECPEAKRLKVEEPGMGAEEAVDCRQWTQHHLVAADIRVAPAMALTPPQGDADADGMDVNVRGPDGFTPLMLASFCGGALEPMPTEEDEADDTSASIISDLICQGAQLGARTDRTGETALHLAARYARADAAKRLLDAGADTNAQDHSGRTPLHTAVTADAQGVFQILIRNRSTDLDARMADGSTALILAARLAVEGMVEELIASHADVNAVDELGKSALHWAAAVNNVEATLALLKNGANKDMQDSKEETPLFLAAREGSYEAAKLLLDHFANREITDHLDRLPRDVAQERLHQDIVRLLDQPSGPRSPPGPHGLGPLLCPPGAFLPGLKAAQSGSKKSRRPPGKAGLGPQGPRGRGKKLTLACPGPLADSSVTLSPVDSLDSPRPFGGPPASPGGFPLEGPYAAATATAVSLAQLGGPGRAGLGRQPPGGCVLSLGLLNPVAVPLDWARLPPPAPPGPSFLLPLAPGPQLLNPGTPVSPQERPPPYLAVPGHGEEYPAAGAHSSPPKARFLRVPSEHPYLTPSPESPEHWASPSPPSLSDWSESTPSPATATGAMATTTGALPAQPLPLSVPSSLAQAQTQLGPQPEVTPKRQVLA
# Torsin-1A-interacting protein 2 (Homo sapiens), sequence (Q8NFQ8 whole entry, looked up): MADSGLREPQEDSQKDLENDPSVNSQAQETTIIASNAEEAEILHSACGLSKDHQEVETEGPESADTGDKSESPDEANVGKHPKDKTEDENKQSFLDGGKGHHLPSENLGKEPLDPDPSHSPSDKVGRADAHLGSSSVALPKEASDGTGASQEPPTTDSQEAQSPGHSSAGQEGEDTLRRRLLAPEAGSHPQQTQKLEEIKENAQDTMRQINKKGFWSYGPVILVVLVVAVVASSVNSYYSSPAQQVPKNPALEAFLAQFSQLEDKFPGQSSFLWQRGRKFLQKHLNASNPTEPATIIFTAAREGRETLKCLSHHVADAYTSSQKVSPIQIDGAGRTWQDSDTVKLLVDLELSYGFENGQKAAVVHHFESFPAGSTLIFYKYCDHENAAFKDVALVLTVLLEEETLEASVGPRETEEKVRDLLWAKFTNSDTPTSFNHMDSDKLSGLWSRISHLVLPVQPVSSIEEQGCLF
Compound,composite z-score [1],composite z-score [2],composite z-score [3],composite z-score [4],composite z-score [5],composite z-score [6],composite z-score [7],z-score [8],composite z-score [9],composite z-score [10],composite z-score [11],z-score [12],z-score [13],z-score [14],composite z-score [15],z-score [16],composite z-score [17],composite z-score [18],composite z-score [19],composite z-score [20]
CC1CC/C=C\[C@H]2OC34C=CCN(c5ccc(Cl)cc5)C(=O)[C@H]3N(CCCCCO)C(=O)[C@]4(C)C2C(=O)O1 (stereo not given in full),0.124,-0.673,-0.16,-1.26,-1.01,0.332,0.429,0.581 (inactive),-0.999,-0.0994,-0.318,0.184 (inactive),0.177 (inactive),-0.166 (inactive),-1,-0.367 (inactive),-0.233,-1.33,-0.394,-0.302
COc1ccc([Si](C)(C)[C@@H]2[C@@H](CC(=O)N(CCO)Cc3ccccc3)O[C@]3(C(=O)N(c4ccccc4)c4ccccc43)[C@H]2C)cc1,-0.337,0.326,-0.0455,0.276,0.212,0.954,1,-2.62 (inactive),0.593,-0.0994,1.56,-0.14 (inactive),0.001 (inactive),0.842 (inactive),2.26,1.01 (inactive),-0.0722,1.26,1.1,-0.0512
[N-]=[N+]=NCc1ccccc1[C@@H]1OC(c2ccc(OCCCO)cc2)=N[C@]1(CCS(=O)(=O)c1ccccc1)C(=O)NCC(O)CO (stereo not given in full),0.445,0.92,0.067,0.367,1.53,2,1.23,-0.547 (inactive),0.923,-0.0994,1.54,-1.69 (inactive),-0.741 (inactive),0.897 (inactive),3.85,0.171 (inactive),0.267,1,0.832,-0.0435
CC(=O)NCCCC[C@@H]1NC(=O)[C@H]2C[C@@H](C(=O)NCCCC[N+](C)(C)C)[C@@H](c3cccc(OCCO)c3)N2C1=O,-0.188,1.86,-0.0319,1.23,0.165,0.4,1.14,0.647 (inactive),0.593,0.24,1.41,-0.369 (inactive),-1.27 (inactive),-1.92 (inactive),1.97,1.08 (inactive),0.0503,1.81,1.01,0.162
